From PubChem
AmpC no deterg: blocks E. coli AmpC beta-lactamase in detergent-free assay; P00811; AmpC nitrocefin hydrolysis, absorbance 480 nm, 0.0001% Triton; Potency, µM (series often up to 57.1 µM), usual class: inhibitors; actives 0.52% (n = 330,000); further: nearly all actives have a fitted effect of over 20% in size
Target sequence (P00811 whole entry, looked up): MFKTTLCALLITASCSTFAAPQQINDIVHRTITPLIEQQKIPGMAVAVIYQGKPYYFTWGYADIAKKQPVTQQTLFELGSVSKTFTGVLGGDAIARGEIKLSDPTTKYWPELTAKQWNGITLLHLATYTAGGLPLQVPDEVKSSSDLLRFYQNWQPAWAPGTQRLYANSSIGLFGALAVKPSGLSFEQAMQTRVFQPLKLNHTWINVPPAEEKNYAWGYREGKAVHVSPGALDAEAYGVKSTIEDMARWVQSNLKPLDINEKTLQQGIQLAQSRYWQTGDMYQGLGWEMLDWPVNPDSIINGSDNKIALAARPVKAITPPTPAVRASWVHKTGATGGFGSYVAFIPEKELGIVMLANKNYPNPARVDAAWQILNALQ
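20 mM phosphate pH 7.0 + 0.01% (detergent screen) or 0.0001% Triton X-100; 5.3 nM AmpC reagent; cpd preinc 15 min RT; nitrocefin (800 uM stock) to start; A480 q20 s × 4 min; Activity was normalised to no-enzyme and no-compound control wells.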
Cycloheximide cs: counter-screen hit for Shiga toxin inhibitors, cycloheximide | cell reporter, cycloheximide protein synthesis inhibition counterscreen | max response, % | actives 12% (n = 300,000) | AID 2314; in the data active means max response mostly above about 13%, no sharp cut-off; inactive means mostly below about 14%; further: read at 38.3 µM for the half of the compounds with a filed dose
AMA1-RON2 inh: disrupts binding of P. falciparum AMA1 to RON2; AlphaScreen AMA1-biotinylated RON2 peptide binding; actives 0.2% (n = 360,000); Potency, µM (highest dose often 58.2 µM), actives largely listed as inhibitors; further: nearly all actives have a fitted effect of over 45% in size
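AMA1 (3D7) with his tag at 25 nM final met compounds first, then biotinylated RON2 peptide at 25 nM; detection used donor plus acceptor beads, 10 µg/mL apiece, read by AlphaScreen after 30 min at room temperature.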
Shiga inhibitor: inhibitors of Shiga toxin in Vero cells; inhibition, % at 38.7 µM; actives 9.2% (n = 290,000); AID 2315; Vero cells, Shiga toxin protein synthesis inhibition reporter; in the data active means inhibition mostly above about 28%, no sharp cut-off; inactive means mostly below about 43%
AmpC detergent: inhibitors of E. coli AmpC beta-lactamase with detergent; P00811; AmpC hydrolysis of nitrocefin, absorbance 480 nm, 0.01% Triton; Potency, µM (series often up to 114 µM), hits mostly inhibitors; actives 0.041% (n = 370,000); AID 485294; further: nearly all actives have a fitted effect of over 25% in size
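20 mM phosphate pH 7.0 + 0.01% (detergent screen) or 0.0001% Triton X-100; 5.3 nM AmpC reagent; cpd preinc 15 min RT; nitrocefin (800 uM stock) to start; A480 q20 s × 4 min; Activity was normalised to no-enzyme and no-compound control wells.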
SARS PLP yeast: blocks SARS-CoV papain-like protease in a yeast assay; S. cerevisiae expressing SARS-CoV PLpro, growth rescue; AID 485353; actives 0.19% (n = 330,000); Potency, µM (series often up to 32.9 µM), usual class: activators; calls by dose curve; further: nearly all actives have a fitted effect of over 55% in size
Numbers stand for hits; 0 = inactive; ? = inconclusive; - = not tested or not shown; [ ] = remark or other dose. This excerpt belongs to a sample that is enriched for hits. Unless noted, the call rests on the fitted dose curve; in most records, active means well fitted curve in the direction sought with a large enough effect; inconclusive means small, poorly fitted or top-dose-only effect, or another doubt; inactive means no such curve, though single readings can be large; an effect the other way counts as inactive or inconclusive.

SMILES	AmpC no deterg	Cycloheximide cs	AMA1-RON2 inh	Shiga inhibitor	AmpC detergent	SARS PLP yeast
Cc1ccc(C(=O)C[n+]2ccc3ccccc3c2)cc1	0	22	0	0	0	0
Cc1ccnc(SCc2ccc([N+](=O)[O-])cc2)n1	0	16.7	0	0	0	0
COc1ccc(/C=C/C2=NNC(=O)CC2)cc1	0	27	0	0	0	0
CC(=O)C1(O)CCC2C3CCC4CC(=O)CCC4(C)C3C(=O)CC21C (stereo not given)	-	-	0	-	-	-
COc1ccc(C(=O)NNC(=S)NC(=O)c2ccc(OC)cc2)cc1	0	0	0	-	0	0
Cc1cc(C(=O)COC(=O)c2nccnc2N)c(C)n1C	0	42	0	103	0	0
Cc1ccnc(Nc2nc(-c3ccc(O)cc3)cs2)c1	0	35	0	120	0	0
COc1ccc(NC(=O)c2oc3ccccc3c2NC(=O)C2CCCO2)cc1OC (stereo not given)	0	37	0	0	0	0
Cc1ccsc1/C=N/NC(=O)c1ccncc1	0	0	0	0	0	0
COc1ccc(OC)c(-c2cc(C3CCN(C(=O)OC(C)(C)C)CC3)[nH]n2)c1	0	15	0	0	0	0
CCN(CC)S(=O)(=O)c1ccc(N2CCOCC2)c(NC(=O)CN2C(=O)NC(C)(c3ccccc3)C2=O)c1 (stereo not given)	0	-	0	-	0	0
CCS(=O)(=O)Nc1cccc(-c2nc3cccnc3s2)c1C	?	30	0	73	?	0
COc1cccc(/C=N/NC(=O)C(=O)N2CCCC2)c1OC	0	0	0	0	?	0
CCCCn1nnnc1SCC(=O)c1ccc(C)c(C)c1	0	38	0	0	0	0
O=C(Nc1ccc(F)cc1F)C1CCN(c2ncnc3c2sc2cccc(F)c23)CC1	0	0	0	0	0	0
CN(Cc1ccon1)C(=O)CC1C(=O)NCCN1Cc1ccc(F)c(F)c1 (stereo not given)	0	0	0	0	0	0
O=C(CSc1nncc2ccccc12)Nc1ccc(C(=O)O)cc1	0	21	0	0	?	0
Cc1ccc2cc3cc(C(=O)N4CCN(Cc5ccccc5)CC4)sc3nc2c1	0	0	0	0	0	0
CCCc1ccc(-c2ccc(C(=O)O)cc2)nc1	0	26	0	65	0	0
COc1cc(C(=O)NC(C)Cc2cccs2)cc(OC)c1OC (stereo not given)	0[11.4 µM]	0	0	0	0	0
COc1ccc(C2(c3ccc(OC)cc3)NC(=O)N(CC(=O)Nc3cc(C)ccc3OC)C2=O)cc1	0	32.7	0	116.0	0	0
CC(C)(C)C(=O)O/N=C(\N)c1ccc(Br)cc1	0	0	0	0	0	0
O=C(N/N=C/c1ccc(OC(=O)c2cccs2)cc1)c1ccccn1	0	45	0	53	?	0
O=C(c1ccccc1)c1ccc(OCCCCN2CCCCC2)cc1	0	0	0	0	0	0
CN(C)S(=O)(=O)N(CC(=O)Nc1ccc2ccccc2c1)c1ccccc1	0	0	0	0	0	0
SMILES	AmpC no deterg	Cycloheximide cs	AMA1-RON2 inh	Shiga inhibitor	AmpC detergent	SARS PLP yeast
CN(C)S(=O)(=O)Nc1ccc(NS(=O)(=O)N(C)C)c(S(=O)(=O)c2ccccc2)c1	0	0	0	0	?	0
Cc1ccccc1NC(=O)c1cccc(C(F)(F)F)c1	0	0	0	0	0	0
CCOc1ccc(S(=O)(=O)NCC(c2ccc3c(c2)OCO3)N2CCN(C)CC2)cc1 (stereo not given)	0	-	0	-	0	0
CCOc1ccc(N2CCCn3c2nc2c3c(=O)n(CCc3ccccc3)c(=O)n2C)cc1	0	0	-	0	?	0
CC(=O)c1ccc(NC(=O)c2cc3ccccc3o2)cc1	0	35.1	0	-	0	0
CCc1nnc(NC(=O)CSc2ccc(-c3ccc(-n4cccn4)cc3)nn2)s1	0	-	0	-	?	-
Cc1ccc2nc(-c3ccc(NS(=O)(=O)c4ccc(F)cc4)cc3)sc2c1	0	52.3	0	158.6	0	0
COc1ccc(C(=O)Nc2nc(-c3cccs3)cs2)cc1	-	45	0	84	0	-
Cc1ccc(NC(=O)c2cc(=O)c3ccccc3o2)c(C)c1	0	0	0[2.32 µM]	0	0	0
